Assay outcomes deposited in PubChem BioAssay by several laboratories.
Sampled rows, rich in hits. Any-hit rate of the full collection: about 0.96%.
HDAC3 inhib – human HDAC3 inhibition. AID 2718. recombinant HDAC3, fluorogenic peptide/trypsin coupled, fluorescence. hit rate 0.15% among 320,000. O15379. inhibition, % at 8.3 µM; in the data active means inhibition above about 26%, passing the limit was not always enough; inconclusive means no clear call, values can overlap the other calls
Target sequence (O15379 whole entry, looked up): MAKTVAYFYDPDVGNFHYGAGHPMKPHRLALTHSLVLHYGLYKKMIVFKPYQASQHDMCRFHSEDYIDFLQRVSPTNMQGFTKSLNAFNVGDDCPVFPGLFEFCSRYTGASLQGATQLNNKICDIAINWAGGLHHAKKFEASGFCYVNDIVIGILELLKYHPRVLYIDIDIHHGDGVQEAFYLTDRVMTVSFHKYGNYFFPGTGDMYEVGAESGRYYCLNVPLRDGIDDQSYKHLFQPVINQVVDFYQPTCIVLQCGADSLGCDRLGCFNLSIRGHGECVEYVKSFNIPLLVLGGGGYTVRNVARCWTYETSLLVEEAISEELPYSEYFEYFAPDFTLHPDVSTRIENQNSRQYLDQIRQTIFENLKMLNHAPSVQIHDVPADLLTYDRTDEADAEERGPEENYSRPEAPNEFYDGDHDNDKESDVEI
V-ATPase pH – yeast V-ATPase proton transport regulation by pHLuorin. hit rate 0.37% among 350,000. S. cerevisiae, pHLuorin cytosolic pH fluorescence. response, % at 10 µM. AID 504577; in the data active means response mostly above about 7.3%, no sharp cut-off; inactive means mostly below about 5.4%; further: actives read high
Rtt109 HAT inh – blocks Candida albicans Rtt109/Vps75 acetyltransferase activity. purified Rtt109/Vps75, ThioGlo CoA-SH fluorescence, 4 h. inhibition, % at 34.9 µM. hit rate 0.16% among 330,000. AID 540336;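 active means inhibition of at least 50% in every replicate; inconclusive means best replicate reaches 50% inhibition but some replicates fall short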
beta cell repl – induces beta-cell replication in MIN6 cells | MIN6 cells proliferation, ATPlite luminescence, 48 h; cells starved in 0.2% serum; 100% = growth in 10% serum | proliferation, % at 10 µM | hit rate 0.29% among 330,000 | AID 2380;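 active means compounds whose signal lies at least 3.5 SD above the mean of all wells on their plate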;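 further: 0% = DMSO-treated cells in low-serum medium and 100% = 10% serum control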
DAGLB inhibitor – diacylglycerol lipase beta (human) inhibition. Q8NCG7. HEK293T DAGLB membrane lysate, EnzChek fluorogenic substrate. inhibition, % at 5.17 µM. hit rate 0.059% among 340,000. AID 504411; in the data active means inhibition above about 34%;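 further: 0% = enzyme with vehicle and 100% = wells lacking enzyme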
VATPase regulator – modulates yeast V-ATPase proton transport; shares compounds with V-ATPase pH; S. cerevisiae pHLuorin cytosolic pH; response, % at 10 µM; hit rate 2% among 980; AID 602197; in the data active means response above about 24%;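 further: plate controls were vehicle wells for no effect and positive control wells for full effect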
* = called active by the depositor.

For CCN(CC)c1ccc(S(=O)(=O)N2CCCCC2)cc1NC(=O)CSCc1c(C)noc1C the results were V-ATPase pH 10*, Rtt109 HAT inh 14, DAGLB inhibitor -9 and VATPase regulator -3.
For COc1ccc(NC(=O)N2CCN(c3nc4ccccc4n3C(C)C)CC2)cc1 the results were HDAC3 inhib -1, V-ATPase pH -2, Rtt109 HAT inh -5, beta cell repl 5 and DAGLB inhibitor 0.
COc1cccc(NC(=S)NNC(=O)c2ccccc2OC(F)F)c1 was read as HDAC3 inhib 3, V-ATPase pH 9.4*, Rtt109 HAT inh 8, beta cell repl 1, DAGLB inhibitor -1 and VATPase regulator 9.
CN(CC(=O)Nc1c(Cl)cccc1Cl)C(=O)CCc1nc2sc3c(c2c(=O)[nH]1)CCCC3 was read as HDAC3 inhib -5, V-ATPase pH -7, Rtt109 HAT inh -9, beta cell repl 0 and DAGLB inhibitor 5.
Screening COC(=O)c1cnc(SCc2ccc(Cl)cc2)n1C returned HDAC3 inhib 4, V-ATPase pH 6.3*, Rtt109 HAT inh 2, beta cell repl 0, DAGLB inhibitor -14 and VATPase regulator 2.
For c1ccc(COCCCn2cc(-c3ccccc3)nn2)cc1 the results were HDAC3 inhib 2, V-ATPase pH 10*, Rtt109 HAT inh 2, beta cell repl 2, DAGLB inhibitor -6 and VATPase regulator -2.
For C/C(=N\NC(=S)NC1CCCCC1)c1cccc(C(F)(F)F)c1 the results were HDAC3 inhib 0, V-ATPase pH 13*, Rtt109 HAT inh -2, beta cell repl -6, DAGLB inhibitor -1 and VATPase regulator 2.
For Cc1c(C(=O)O)oc2c(F)cccc12 the results were HDAC3 inhib -4, V-ATPase pH -1, Rtt109 HAT inh 1 and beta cell repl -2.
`Cc1[nH]c(C)c(S(=O)(=O)N(Cc2ccccc2)C(C)(C)C)c1C(=O)N1CCCC1` gave HDAC3 inhib 3, V-ATPase pH 10*, Rtt109 HAT inh 0, beta cell repl 1, DAGLB inhibitor 1 and VATPase regulator 3.
For Cc1ccc(CC2CC(=O)N(C(Cc3ccccc3)C(=O)O)C2=O)cc1 (stereo not given) the results were HDAC3 inhib -2, V-ATPase pH 1, Rtt109 HAT inh 4, beta cell repl -2 and DAGLB inhibitor 0.
For CC(=O)N(Cc1ccco1)Cc1cc2cccc(C)c2n2nnnc12 the results were HDAC3 inhib -1 and beta cell repl -2.
`O=C(O)/C(=C\c1cccs1)Sc1nnc(-c2ccc(F)cc2)o1` gave HDAC3 inhib -11, V-ATPase pH 0, Rtt109 HAT inh 5, beta cell repl -2, DAGLB inhibitor -3 and VATPase regulator 2.
Screening CCOc1ccc(-n2cc(C(=O)Nc3ccc(Cl)cn3)c3cc(OC)c(OC)cc3c2=O)cc1 returned V-ATPase pH 0, Rtt109 HAT inh 2, beta cell repl -5 and DAGLB inhibitor -2.
Screening Cc1cccc2sc(NC(=O)CSc3nnnn3C)nc12 returned HDAC3 inhib -3, V-ATPase pH 0, Rtt109 HAT inh -5, beta cell repl -2 and DAGLB inhibitor 3.
`O=C1C=C(c2ccc(C(=O)O)cc2)C[C@@H](c2ccc(F)cc2)C1` gave HDAC3 inhib -5, V-ATPase pH 9.7*, Rtt109 HAT inh 1, beta cell repl -2, DAGLB inhibitor 0 and VATPase regulator -1.
`N#CC(C#N)=C1C=C2C=C(N3CCOCC3)CCC2CC1` (stereo not given) gave V-ATPase pH 16, Rtt109 HAT inh 6 and DAGLB inhibitor -156.
Screening NNS(=O)(=O)c1ccc(Sc2ccccn2)c([N+](=O)[O-])c1 returned HDAC3 inhib 0, V-ATPase pH -1, Rtt109 HAT inh 12, beta cell repl -1 and DAGLB inhibitor 3.
`COc1ccc(NC(=S)N2CCN(C(=O)c3ccco3)CC2)c(OC)c1` gave HDAC3 inhib 4, V-ATPase pH 4, Rtt109 HAT inh 2, beta cell repl 0 and DAGLB inhibitor -4.
`O=C1CSC(c2ccccc2[N+](=O)[O-])N1c1cccc(F)c1` (stereo not given) gave HDAC3 inhib -3, V-ATPase pH 8.3*, Rtt109 HAT inh 5, beta cell repl -1, DAGLB inhibitor -1 and VATPase regulator 9.
`CC(=O)Nc1ccccc1NC(=O)c1cccc2ccccc12` gave V-ATPase pH 2, Rtt109 HAT inh -3, beta cell repl 0 and DAGLB inhibitor 0.
For O=C1C(NS(=O)(=O)c2ccccc2)=C(N2CCN(c3ccc(F)cc3)CC2)C(=O)c2ccccc21 the results were HDAC3 inhib -5, V-ATPase pH -3, Rtt109 HAT inh 4, beta cell repl -5 and DAGLB inhibitor 27.
COC(=O)COc1ccc(-c2ccc(F)cc2)cc1C=O was read as HDAC3 inhib 1, V-ATPase pH 6.2*, Rtt109 HAT inh -1, beta cell repl -3, DAGLB inhibitor -6 and VATPase regulator 20.
Screening CCN1CCN(CCCNC(=O)Cn2nc(C)n3nc(-c4ccccc4)cc3c2=O)CC1 returned HDAC3 inhib 8, V-ATPase pH 19*, Rtt109 HAT inh -2, beta cell repl -2, DAGLB inhibitor 0 and VATPase regulator 2.
`O=C(O)c1ccc(/C=N/N2CCN(C3c4ccccc4-c4ccccc43)CC2)cc1` gave HDAC3 inhib 3, V-ATPase pH 19*, Rtt109 HAT inh 27, beta cell repl 0, DAGLB inhibitor -1 and VATPase regulator 46*.
For CCc1ccc(S(=O)(=O)Nc2ccc(O)c3c(=O)cc(-c4ccccc4Cl)oc23)cc1 the results were HDAC3 inhib 4, V-ATPase pH 6, Rtt109 HAT inh -5, beta cell repl -8 and DAGLB inhibitor -2.
CCOc1cc(/C=C(\C#N)C(=O)Nc2cccc(C(=O)O)c2)ccc1OCc1ccc(Br)cc1 was read as HDAC3 inhib -2, V-ATPase pH -1, Rtt109 HAT inh -6, beta cell repl -1 and DAGLB inhibitor -1.
For COC(=O)COc1ccc2c(c1)O/C(=C\c1cccc([N+](=O)[O-])c1)C2=O the results were HDAC3 inhib 3, V-ATPase pH 13*, Rtt109 HAT inh -9, beta cell repl -4, DAGLB inhibitor -3 and VATPase regulator 3.
For COCCNC(=O)C(c1ccccc1)N(Cc1cccs1)C(=O)Cn1nnc2ccccc21 (stereo not given) the results were HDAC3 inhib -1, V-ATPase pH 24*, Rtt109 HAT inh -15, beta cell repl 0, DAGLB inhibitor 1 and VATPase regulator -6.
For Cc1ccc(-n2nc3c(=O)n(CCCC(=O)NC4CCC(C)CC4)nc(C)c3c2C)cc1 (stereo not given) the results were HDAC3 inhib -4, V-ATPase pH 2, Rtt109 HAT inh 5, beta cell repl -7 and DAGLB inhibitor 2.
O=C(CN1CCN(c2ccccc2)CC1)N1N=CCC1c1ccccc1 (stereo not given) was read as HDAC3 inhib 2, V-ATPase pH 24*, Rtt109 HAT inh 13, beta cell repl 4, DAGLB inhibitor 0 and VATPase regulator -3.
